# Results filed as inconclusive are left out. Where a call stands in place of a potency, no number is given. Calls of active or inactive are those of the source. Calls come from the whole dose curve; as a rule, active = well fitted cell-killing curve with a large enough effect in the repeat runs; inconclusive = weak or mixed curves, or effect the other way; inactive = flat fitted curve, though single readings scatter.
# Assay: qHTS assay to identify small molecule agonists of the constitutive androstane receptor (CAR) signaling pathway - cell viability counter screen (AID 1224836); note: nearly all actives have a fitted effect of over 45% in size
# Settings: HepG2-CYP2B6-hCAR viability, CellTiter-Fluor, 23 h, PK11195 added to every well; series mostly up to 92.4 µM
# Excerpt: U.S. Tox21 Program National Center for Advancing Translational Sciences [NCATS] NIH Chemical Genomics Center [NCGC] U.S. Environmental Protection Agency [EPA] National Institutes of Environmental Health Sciences [NIEHS] National Toxicology Program [NTP] U.S. Food and Drug Administration [FDA] Tox21 Assay Overview: The constitutive androstane receptor (CAR) is a nuclear receptor which regulates multiple drug metabolizing enzymes (DMEs) and transporters. Activating CAR will generally increase the transcription and subsequent translation of CYP2B6 and CYP3A4. These two DMEs represent about 50% of the drug metabolizing potential in the body. […] Recently, there have also been studies performed indicating CARs role in energy metabolism and cancer therapy. Therefore, inducing CARs activity could have a potential effect on diabetes and cancer. Identifying environmental toxins and compounds which modulate CAR, through the use of the Tox21 10K compound collection, will be an important step in determining the toxicity and potential therapeutic effects these factors will have on the human body. To differentiate true CAR agonists from cytotoxic substances, the assay is multiplexed with a cell viability assay.
# Tox21 Assay Protocol Summary: A double-stable (hCAR and CYP2B6-2.2kb) transfected cell line, derived from human hepatoma (HepG2) cells, was utilized for the duration of the quantitative high-throughput screens. The HepG2-CYP2B6-hCAR cells were dispensed at 2500 cells/4 uL/well in 1536-well white solid bottom plates using a Multidrop Combi. After the assay plates were incubated at 37 C/5% CO2 for 4 hrs, 23 nL of compounds at 15 concentrations (from 5-48 columns) or positive control (from 1 to 4 columns) were transferred to the assay plates using a Pintool station. One uL of PK11195 (final concentration = 0.75 uM) was added, using a Flying Reagent Dispenser, inside each well. After a 23 hr incubation period at 37 C/5% CO2, 1 uL of CellTiter-Fluor reagent was added into each well of the assay plates using a Flying Reagent Dispenser. The fluorescence intensity in the plates was then measured using a ViewLux plate reader.
# Potency is the fitted concentration of half-maximal effect.
row,SMILES,Potency
1,CCCCC(CC)COC(=O)c1ccc(C(=O)OCC(CC)CCCC)c(C(=O)OCC(CC)CCCC)c1 (stereo not given),inactive
2,Oc1c(Cl)c(Cl)c(Cl)c(Cl)c1Cl,inactive
3,COc1ccc(C(CN(C)C)C2(O)CCCCC2)cc1 (stereo not given),inactive
4,CCN(CC)N=O,inactive
5,CCC(C)(c1ccc(O)cc1)c1ccc(O)cc1,inactive
6,CC(C)NC(C)C,inactive
7,Cc1ccc(OP(=O)(Oc2ccc(C)cc2)Oc2ccc(C)cc2)cc1,inactive
8,CCCCNC(=O)n1c(NC(=O)OC)nc2ccccc21,inactive
9,CC(C)=CC1C(C(=O)OCc2coc(Cc3ccccc3)c2)C1(C)C (stereo not given),inactive
10,COP(=S)(OC)Oc1ccc([N+](=O)[O-])cc1,inactive
11,C=CCc1ccc(OC)cc1,inactive
12,C=CCc1ccc2c(c1)OCO2,inactive
13,c1nc[nH]n1,inactive
14,CCOc1cc(Oc2ccc(C(F)(F)F)cc2Cl)ccc1[N+](=O)[O-],inactive
15,Oc1ccc(-c2ccccc2)cc1,inactive
16,CCOP(=S)(OCC)O/N=C(\C#N)c1ccccc1,inactive
17,Cc1cc(C)cc(C)c1,inactive
18,Nc1c(Cl)cc([N+](=O)[O-])cc1Cl,inactive
19,Nc1ccc(Cl)cc1N,4.33 µM (active)
20,CC(C)(c1cc(Cl)c(O)c(Cl)c1)c1cc(Cl)c(O)c(Cl)c1,inactive

row,SMILES,Potency
1,Cc1c(COC(=O)[C@@H]2[C@H](/C=C(\Cl)C(F)(F)F)C2(C)C)cccc1-c1ccccc1,inactive
2,O=C(NC(=O)c1c(F)cccc1F)Nc1ccc(Cl)cc1,inactive
3,O=C(O)CC[N+](=O)[O-],inactive
4,Cc1ccccc1[N+](=O)[O-],inactive
5,Cc1ccc(N)c(N)c1,inactive
6,O=C1C=CC(=O)C=C1,inactive
7,CCC(=O)O[C@H]1CC[C@H]2[C@@H]3CCC4=CC(=O)CC[C@]4(C)[C@H]3CC[C@]12C,inactive
8,C=C(C)C(=O)OCC1CO1 (stereo not given),inactive
9,CCC(CC)Nc1c([N+](=O)[O-])cc(C)c(C)c1[N+](=O)[O-],inactive
10,O=[N+]([O-])c1c(Cl)c(Cl)c(Cl)c(Cl)c1Cl,inactive
11,CCOC(=O)C(C)OC(=O)c1cc(Oc2ccc(C(F)(F)F)cc2Cl)ccc1[N+](=O)[O-] (stereo not given),inactive
12,CC(O)CCO (stereo not given),inactive
13,C[C@]12CCC(=O)C(O)=C1CC[C@@H]1[C@@H]2CC[C@]2(C)C(=O)CC[C@@H]12,inactive
14,c1ccc(P(c2ccccc2)c2ccccc2)cc1,inactive
15,CCCCN(CCCC)N=O,inactive
16,O=[N+]([O-])c1cccc2ccccc12,inactive
17,C#C[C@]1(O)CC[C@H]2[C@@H]3CCC4=CC(=O)CC[C@]4(C)[C@H]3CC[C@@]21C,inactive
18,O=[N+]([O-])c1ccc(O)c([N+](=O)[O-])c1,30.8 µM (active)
19,Nc1ccc(-c2ccc(N)c(N)c2)cc1N,inactive
20,CC1(C)C(C=C(Cl)Cl)C1C(=O)OC(C#N)c1cccc(Oc2ccccc2)c1 (stereo not given),inactive

# — PubChem BioAssay (Tox21)
